# Reference: publication PMC7862700, “An all-to-all approach to the identification of sequence-specific readers for epigenetic DNA modifications on cytosine”
# How the values were obtained:
# Experiment in all cases: DAPPL (digital affinity profiling via proximity ligation, sequencing); 10 mM Tris-HCl pH 7.5, 50 mM NaCl, 1 mM DTT, 4% glycerol, room temperature, 30 min; GST-TFs on glutathione beads, 16-mer random dsDNA library, 0.1% formaldehyde crosslink after washing; high values mean tight binding
# FLI1 = molecular target: T1, FLI1 (Homo sapiens, UniProt Q01543 1-452); details: protein: recombinant; tags: N-terminal GST; dsDNA, one strand shown
# T1 sequence: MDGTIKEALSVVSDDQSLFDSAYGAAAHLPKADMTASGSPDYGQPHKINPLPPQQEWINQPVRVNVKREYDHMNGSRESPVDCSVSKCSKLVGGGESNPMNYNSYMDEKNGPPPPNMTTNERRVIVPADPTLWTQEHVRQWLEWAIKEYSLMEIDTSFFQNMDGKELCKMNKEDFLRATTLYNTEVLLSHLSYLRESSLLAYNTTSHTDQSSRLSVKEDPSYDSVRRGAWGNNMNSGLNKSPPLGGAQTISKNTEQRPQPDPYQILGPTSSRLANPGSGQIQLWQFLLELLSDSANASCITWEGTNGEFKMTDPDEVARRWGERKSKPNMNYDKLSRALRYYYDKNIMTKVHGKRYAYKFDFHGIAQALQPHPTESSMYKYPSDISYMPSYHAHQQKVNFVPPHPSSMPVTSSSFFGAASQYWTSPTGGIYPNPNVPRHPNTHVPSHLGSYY
# Procedure, shortened: (§1)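 The binding signal reported is, for every hexamer, its read frequency for a factor over its read frequency for the tag-only sample. Reads came from pools of yeast-expressed, GST-fused human transcription factors on glutathione beads, barcoded with DNA and mixed with that sample, which were incubated with 200 nmole of a random double-stranded 16-mer DNA library in Tris/NaCl/DTT/glycerol buffer at room temperature for 30 min. After washing, the pools were crosslinked with 0.1% formaldehyde, proximity-ligated with BsaI/T4 ligase for 1 h at 37 °C, PCR-amplified and sequenced on an Illumina NextSeq500.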
# ELK1 = molecular target: T2, ELK1 (Homo sapiens, UniProt P19419 1-428); details: protein: recombinant; tags: N-terminal GST; dsDNA, one strand shown
# T2 sequence: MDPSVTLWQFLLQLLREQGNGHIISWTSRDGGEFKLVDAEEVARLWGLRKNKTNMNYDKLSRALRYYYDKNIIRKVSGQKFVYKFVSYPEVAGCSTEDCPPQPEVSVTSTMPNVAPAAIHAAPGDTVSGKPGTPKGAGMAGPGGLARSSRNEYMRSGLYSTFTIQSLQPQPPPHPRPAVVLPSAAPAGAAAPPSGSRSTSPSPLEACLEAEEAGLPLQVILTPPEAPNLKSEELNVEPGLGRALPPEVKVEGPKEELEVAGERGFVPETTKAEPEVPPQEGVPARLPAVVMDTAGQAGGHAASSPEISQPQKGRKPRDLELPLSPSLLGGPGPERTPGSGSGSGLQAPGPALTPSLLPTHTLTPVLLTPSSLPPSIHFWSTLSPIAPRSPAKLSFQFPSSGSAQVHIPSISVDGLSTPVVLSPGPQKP
# Procedure, shortened: as §1
# GABPA = molecular target: T3, GABPA (Homo sapiens, UniProt Q06546 1-454); details: protein: recombinant; tags: N-terminal GST; dsDNA, one strand shown
# T3 sequence: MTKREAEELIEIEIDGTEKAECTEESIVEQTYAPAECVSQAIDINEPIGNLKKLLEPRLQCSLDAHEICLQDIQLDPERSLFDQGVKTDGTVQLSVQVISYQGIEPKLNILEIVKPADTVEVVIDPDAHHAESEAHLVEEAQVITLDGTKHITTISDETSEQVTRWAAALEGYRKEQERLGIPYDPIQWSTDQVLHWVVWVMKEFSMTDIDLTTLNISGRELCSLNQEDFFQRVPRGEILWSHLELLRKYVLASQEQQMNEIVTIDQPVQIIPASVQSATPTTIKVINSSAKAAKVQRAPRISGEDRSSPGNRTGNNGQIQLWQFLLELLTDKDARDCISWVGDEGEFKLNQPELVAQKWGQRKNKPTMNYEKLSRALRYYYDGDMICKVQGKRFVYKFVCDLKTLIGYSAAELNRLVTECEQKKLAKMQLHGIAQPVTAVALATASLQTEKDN
# Procedure, shortened: as §1
# ERG = molecular target: T4, ERG (Homo sapiens, UniProt P11308 1-479); details: protein: recombinant; tags: N-terminal GST; dsDNA, one strand shown
# T4 sequence: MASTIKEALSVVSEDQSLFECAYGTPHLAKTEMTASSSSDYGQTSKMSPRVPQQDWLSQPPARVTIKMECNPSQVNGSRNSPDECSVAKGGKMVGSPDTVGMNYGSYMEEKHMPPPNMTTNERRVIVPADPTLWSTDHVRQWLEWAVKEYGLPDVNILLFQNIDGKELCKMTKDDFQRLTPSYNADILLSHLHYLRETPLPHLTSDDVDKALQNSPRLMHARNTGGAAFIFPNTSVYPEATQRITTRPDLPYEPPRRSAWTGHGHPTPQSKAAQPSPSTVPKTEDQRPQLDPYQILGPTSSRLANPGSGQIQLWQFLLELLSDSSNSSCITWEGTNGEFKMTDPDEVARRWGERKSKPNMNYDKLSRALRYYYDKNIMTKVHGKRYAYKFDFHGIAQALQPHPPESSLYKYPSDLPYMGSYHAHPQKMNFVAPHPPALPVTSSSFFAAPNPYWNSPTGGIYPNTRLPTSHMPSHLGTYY
# Procedure, shortened: as §1
# ELF1 = ELF1 (Homo sapiens, UniProt P32519 1-619); details: protein: recombinant; tags: N-terminal GST; dsDNA, one strand shown
# Procedure, shortened: as §1
# EHF = molecular target: T5, EHF (Homo sapiens, UniProt Q9NZC4 1-300); details: protein: recombinant; tags: N-terminal GST; dsDNA, one strand shown
# T5 sequence: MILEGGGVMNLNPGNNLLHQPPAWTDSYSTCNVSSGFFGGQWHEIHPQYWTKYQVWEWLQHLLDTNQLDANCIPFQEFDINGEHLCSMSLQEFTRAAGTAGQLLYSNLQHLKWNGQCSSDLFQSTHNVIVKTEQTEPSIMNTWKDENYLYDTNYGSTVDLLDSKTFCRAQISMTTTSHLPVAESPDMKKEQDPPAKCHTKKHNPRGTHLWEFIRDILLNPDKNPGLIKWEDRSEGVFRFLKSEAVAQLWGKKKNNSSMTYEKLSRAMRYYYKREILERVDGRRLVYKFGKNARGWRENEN
# Procedure, shortened: as §1
# SPI1 = SPI1 (Homo sapiens, UniProt P17947 1-270); details: protein: recombinant; tags: N-terminal GST; dsDNA, one strand shown
# Procedure, shortened: as §1
# SPIB = SPIB (Homo sapiens, UniProt Q01892 1-262); details: protein: recombinant; tags: N-terminal GST; dsDNA, one strand shown
# Procedure, shortened: as §1
# ELK3 = molecular target: T6, ELK3 (Homo sapiens, UniProt P41970 1-407); details: protein: recombinant; tags: N-terminal GST; dsDNA, one strand shown
# T6 sequence: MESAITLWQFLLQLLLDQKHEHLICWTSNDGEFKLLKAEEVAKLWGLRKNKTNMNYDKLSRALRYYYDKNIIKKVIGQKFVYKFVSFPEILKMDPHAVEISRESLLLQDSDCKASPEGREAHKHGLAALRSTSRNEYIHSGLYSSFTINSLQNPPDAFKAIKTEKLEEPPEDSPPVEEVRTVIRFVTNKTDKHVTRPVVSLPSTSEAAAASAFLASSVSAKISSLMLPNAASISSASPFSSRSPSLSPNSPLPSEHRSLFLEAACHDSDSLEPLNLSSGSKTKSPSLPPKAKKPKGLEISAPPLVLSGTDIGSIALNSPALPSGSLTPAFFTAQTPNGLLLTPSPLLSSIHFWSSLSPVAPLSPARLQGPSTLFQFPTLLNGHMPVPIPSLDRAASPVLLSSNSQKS
# Procedure, shortened: as §1
# FEV = molecular target: T7, FEV (Homo sapiens, UniProt Q99581 1-238); details: protein: recombinant; tags: N-terminal GST; dsDNA, one strand shown
# T7 sequence: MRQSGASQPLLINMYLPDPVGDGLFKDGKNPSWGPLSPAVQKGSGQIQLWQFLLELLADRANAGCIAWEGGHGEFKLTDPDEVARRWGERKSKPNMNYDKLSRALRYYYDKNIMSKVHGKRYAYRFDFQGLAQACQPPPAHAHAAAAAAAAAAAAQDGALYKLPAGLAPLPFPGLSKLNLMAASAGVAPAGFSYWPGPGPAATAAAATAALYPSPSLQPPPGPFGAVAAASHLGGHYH
# Procedure, shortened: as §1
# ETV5 = ETV5 (Homo sapiens, UniProt P41161 1-510); details: protein: recombinant; tags: N-terminal GST; dsDNA, one strand shown
# Procedure, shortened: as §1
# HSF1 = HSF1 (Homo sapiens, UniProt Q00613 1-529); details: protein: recombinant; tags: N-terminal GST; chain copies: 3; dsDNA, one strand shown
# Procedure, shortened: as §1
# SPIC = molecular target: T8, SPIC (Homo sapiens, UniProt Q8N5J4 1-248); details: protein: recombinant; tags: N-terminal GST; dsDNA, one strand shown
# T8 sequence: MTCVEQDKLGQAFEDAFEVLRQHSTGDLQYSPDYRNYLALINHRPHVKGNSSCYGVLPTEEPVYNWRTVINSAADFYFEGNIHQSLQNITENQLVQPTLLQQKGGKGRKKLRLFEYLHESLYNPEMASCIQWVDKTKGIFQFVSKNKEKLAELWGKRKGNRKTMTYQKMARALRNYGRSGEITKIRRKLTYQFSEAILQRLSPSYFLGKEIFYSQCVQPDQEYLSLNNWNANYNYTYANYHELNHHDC
# Procedure, shortened: as §1
# ELF4 = ELF4 (Homo sapiens, UniProt Q99607 1-663); details: protein: recombinant; tags: N-terminal GST; dsDNA, one strand shown
# Procedure, shortened: as §1
# ELK4 = molecular target: T9, ELK4 (Homo sapiens, UniProt P28324-2 1-405); details: protein: recombinant; tags: N-terminal GST; dsDNA, one strand shown
# T9 sequence: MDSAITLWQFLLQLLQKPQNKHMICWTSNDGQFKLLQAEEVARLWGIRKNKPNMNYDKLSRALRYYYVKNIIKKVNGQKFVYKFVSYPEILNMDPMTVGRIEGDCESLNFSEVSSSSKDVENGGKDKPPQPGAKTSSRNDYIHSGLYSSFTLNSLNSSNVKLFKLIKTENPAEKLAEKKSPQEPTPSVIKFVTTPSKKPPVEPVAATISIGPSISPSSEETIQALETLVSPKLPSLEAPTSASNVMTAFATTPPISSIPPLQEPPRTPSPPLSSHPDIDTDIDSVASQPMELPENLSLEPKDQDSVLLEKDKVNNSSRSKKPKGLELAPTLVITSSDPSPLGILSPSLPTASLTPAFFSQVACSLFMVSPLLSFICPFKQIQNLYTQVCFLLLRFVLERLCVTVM
# Procedure, shortened: as §1
# ELF3 = molecular target: T10, ELF3 (Homo sapiens, UniProt P78545 1-371); details: protein: recombinant; tags: N-terminal GST; dsDNA, one strand shown
# T10 sequence: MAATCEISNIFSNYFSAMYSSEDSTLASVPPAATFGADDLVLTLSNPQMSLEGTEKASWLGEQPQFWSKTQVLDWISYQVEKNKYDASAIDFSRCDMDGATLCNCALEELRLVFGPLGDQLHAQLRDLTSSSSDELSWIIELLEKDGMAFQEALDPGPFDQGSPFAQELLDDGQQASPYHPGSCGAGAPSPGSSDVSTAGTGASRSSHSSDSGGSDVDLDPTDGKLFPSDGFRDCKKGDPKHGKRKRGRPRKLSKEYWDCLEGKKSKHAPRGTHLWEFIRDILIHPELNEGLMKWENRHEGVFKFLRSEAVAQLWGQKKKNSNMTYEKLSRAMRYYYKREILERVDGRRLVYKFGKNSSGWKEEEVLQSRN
# Procedure, shortened: as §1
# CRX = CRX (Homo sapiens, UniProt O43186 1-299); details: protein: recombinant; tags: N-terminal GST; dsDNA, one strand shown
# Procedure, shortened: as §1
# ETV1 = ETV1 (Homo sapiens, UniProt P50549 1-477); details: protein: recombinant; tags: N-terminal GST; dsDNA, one strand shown
# Procedure, shortened: as §1
# Sequence of ELF1 (P32519 whole entry): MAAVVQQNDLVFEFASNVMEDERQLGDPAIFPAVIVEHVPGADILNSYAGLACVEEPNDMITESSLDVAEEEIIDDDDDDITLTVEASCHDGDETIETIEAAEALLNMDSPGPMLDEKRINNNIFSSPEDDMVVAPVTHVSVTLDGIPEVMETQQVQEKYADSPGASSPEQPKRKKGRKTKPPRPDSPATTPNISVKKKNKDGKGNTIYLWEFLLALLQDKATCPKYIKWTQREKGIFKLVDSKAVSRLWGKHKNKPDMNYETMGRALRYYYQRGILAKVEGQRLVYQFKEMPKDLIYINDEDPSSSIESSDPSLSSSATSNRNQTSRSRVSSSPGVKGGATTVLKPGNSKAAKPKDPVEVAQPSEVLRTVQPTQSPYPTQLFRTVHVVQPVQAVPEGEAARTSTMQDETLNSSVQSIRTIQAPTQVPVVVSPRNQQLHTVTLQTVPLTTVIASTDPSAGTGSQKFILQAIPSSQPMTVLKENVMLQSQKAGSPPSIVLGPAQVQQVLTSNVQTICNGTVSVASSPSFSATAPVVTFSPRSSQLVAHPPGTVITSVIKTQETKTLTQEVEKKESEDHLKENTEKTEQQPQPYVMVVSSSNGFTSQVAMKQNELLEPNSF
# Sequence of ETV1 (P50549 whole entry): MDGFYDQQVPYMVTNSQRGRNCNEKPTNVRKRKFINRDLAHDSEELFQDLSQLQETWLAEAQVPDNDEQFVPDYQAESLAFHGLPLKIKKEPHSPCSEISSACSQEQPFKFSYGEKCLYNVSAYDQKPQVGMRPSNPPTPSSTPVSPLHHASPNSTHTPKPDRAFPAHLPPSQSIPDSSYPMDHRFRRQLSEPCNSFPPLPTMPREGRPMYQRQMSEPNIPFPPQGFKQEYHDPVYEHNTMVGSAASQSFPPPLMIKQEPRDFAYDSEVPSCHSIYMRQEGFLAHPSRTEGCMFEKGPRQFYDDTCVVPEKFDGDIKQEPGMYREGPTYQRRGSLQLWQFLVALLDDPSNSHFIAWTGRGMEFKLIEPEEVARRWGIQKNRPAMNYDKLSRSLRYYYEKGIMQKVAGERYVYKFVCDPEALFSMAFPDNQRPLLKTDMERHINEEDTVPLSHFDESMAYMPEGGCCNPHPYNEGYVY
# Sequence of CRX (O43186 whole entry): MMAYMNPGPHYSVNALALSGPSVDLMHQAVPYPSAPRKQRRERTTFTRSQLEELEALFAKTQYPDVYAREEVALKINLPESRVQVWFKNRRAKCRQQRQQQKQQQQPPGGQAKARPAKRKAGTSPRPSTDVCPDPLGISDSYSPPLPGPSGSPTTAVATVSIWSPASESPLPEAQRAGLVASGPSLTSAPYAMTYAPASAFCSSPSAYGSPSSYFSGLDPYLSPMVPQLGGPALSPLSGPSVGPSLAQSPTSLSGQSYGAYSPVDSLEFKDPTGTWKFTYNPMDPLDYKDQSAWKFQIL
# Sequence of ETV5 (P41161 whole entry): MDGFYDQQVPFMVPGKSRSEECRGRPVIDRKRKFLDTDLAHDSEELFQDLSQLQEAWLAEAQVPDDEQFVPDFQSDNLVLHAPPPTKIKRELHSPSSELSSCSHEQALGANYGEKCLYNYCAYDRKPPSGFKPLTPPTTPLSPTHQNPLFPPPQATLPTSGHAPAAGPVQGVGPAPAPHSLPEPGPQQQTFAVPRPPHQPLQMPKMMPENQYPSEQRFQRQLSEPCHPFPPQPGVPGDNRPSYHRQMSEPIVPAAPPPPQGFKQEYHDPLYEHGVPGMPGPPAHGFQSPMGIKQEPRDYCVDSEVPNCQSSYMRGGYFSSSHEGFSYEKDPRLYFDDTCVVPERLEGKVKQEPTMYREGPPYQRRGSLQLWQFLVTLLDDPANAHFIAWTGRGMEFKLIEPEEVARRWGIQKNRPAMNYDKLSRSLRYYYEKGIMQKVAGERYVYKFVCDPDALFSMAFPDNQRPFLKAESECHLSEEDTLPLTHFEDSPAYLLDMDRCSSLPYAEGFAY
# Sequence of SPIB (Q01892 whole entry): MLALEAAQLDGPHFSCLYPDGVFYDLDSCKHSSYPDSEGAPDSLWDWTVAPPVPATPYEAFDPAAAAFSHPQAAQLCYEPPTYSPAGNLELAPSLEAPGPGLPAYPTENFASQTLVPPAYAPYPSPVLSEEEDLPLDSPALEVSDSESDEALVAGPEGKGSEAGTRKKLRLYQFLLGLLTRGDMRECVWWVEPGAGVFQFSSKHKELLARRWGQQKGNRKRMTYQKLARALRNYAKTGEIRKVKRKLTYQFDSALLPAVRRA
# Sequence of HSF1 (Q00613 whole entry): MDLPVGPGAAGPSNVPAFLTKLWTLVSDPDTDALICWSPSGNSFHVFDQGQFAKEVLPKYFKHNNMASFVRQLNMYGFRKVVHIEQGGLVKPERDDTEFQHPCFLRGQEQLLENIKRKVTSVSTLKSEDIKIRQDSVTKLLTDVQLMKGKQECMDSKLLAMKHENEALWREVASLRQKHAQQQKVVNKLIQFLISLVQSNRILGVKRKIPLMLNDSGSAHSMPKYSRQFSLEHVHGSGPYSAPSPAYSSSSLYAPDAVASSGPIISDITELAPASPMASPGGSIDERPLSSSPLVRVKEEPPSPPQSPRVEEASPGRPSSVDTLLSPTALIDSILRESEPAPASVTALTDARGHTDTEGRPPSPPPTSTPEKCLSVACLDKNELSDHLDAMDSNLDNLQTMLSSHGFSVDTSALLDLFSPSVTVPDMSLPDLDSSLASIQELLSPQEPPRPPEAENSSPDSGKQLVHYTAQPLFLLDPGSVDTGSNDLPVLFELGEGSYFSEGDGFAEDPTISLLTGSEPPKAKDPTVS
# Sequence of ELF4 (Q99607 whole entry): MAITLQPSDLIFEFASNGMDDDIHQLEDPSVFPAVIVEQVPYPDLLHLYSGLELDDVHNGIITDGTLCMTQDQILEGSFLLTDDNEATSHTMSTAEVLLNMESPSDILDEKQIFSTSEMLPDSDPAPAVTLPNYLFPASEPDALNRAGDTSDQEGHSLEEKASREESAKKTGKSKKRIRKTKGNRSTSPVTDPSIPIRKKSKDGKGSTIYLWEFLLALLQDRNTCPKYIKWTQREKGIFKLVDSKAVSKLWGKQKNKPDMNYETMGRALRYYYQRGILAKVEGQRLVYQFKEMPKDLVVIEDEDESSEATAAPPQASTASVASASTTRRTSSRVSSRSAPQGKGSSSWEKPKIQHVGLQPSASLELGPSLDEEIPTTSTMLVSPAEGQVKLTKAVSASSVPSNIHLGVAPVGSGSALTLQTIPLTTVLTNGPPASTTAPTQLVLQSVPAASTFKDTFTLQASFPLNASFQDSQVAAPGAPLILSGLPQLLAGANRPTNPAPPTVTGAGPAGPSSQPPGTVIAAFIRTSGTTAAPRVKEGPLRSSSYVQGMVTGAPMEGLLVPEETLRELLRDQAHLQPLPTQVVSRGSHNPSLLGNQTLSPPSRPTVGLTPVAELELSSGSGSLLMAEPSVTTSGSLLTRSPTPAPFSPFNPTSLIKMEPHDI
sequence,measurement,setting,value
AATAGG,binding signal,FLI1,"1.15 fold enrichment (6-mer frequency, TF over GST control)"
same,binding signal,ELK1,"1.11 fold enrichment (6-mer frequency, TF over GST control)"
same,binding signal,GABPA,"1.15 fold enrichment (6-mer frequency, TF over GST control)"
same,binding signal,ERG,"1.2 fold enrichment (6-mer frequency, TF over GST control)"
same,binding signal,ELF1,"1.08 fold enrichment (6-mer frequency, TF over GST control)"
same,binding signal,EHF,"1.27 fold enrichment (6-mer frequency, TF over GST control)"
same,binding signal,SPI1,"1.37 fold enrichment (6-mer frequency, TF over GST control)"
same,binding signal,SPIB,"1.22 fold enrichment (6-mer frequency, TF over GST control)"
same,binding signal,ELK3,"1.14 fold enrichment (6-mer frequency, TF over GST control)"
same,binding signal,FEV,"1.13 fold enrichment (6-mer frequency, TF over GST control)"
same,binding signal,ETV5,"1.16 fold enrichment (6-mer frequency, TF over GST control)"
same,binding signal,HSF1,"1.02 fold enrichment (6-mer frequency, TF over GST control)"
same,binding signal,SPIC,"1.14 fold enrichment (6-mer frequency, TF over GST control)"
same,binding signal,ELF4,"1.04 fold enrichment (6-mer frequency, TF over GST control)"
same,binding signal,ELK4,"1.08 fold enrichment (6-mer frequency, TF over GST control)"
same,binding signal,ELF3,"1.09 fold enrichment (6-mer frequency, TF over GST control)"
same,binding signal,CRX,"1.21 fold enrichment (6-mer frequency, TF over GST control)"
same,binding signal,ETV1,"1.25 fold enrichment (6-mer frequency, TF over GST control)"
